Laboratory results published in PubChem BioAssay (NCI).
Values joined by “and” are separate entries in the source; they are usually repeats but may differ in a detail not shown here. Identical values can stand only once. The panel holds about 83,000 compounds, 20% with a hit somewhere; the sample as a whole holds those more often.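 Treatment: one concentration, 48 hours, 96-well format. Scoring: percent growth, with anything below 10 considered active.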 Values without a mark were called inactive. Active and inactive are the calls of the source.

Columns and labels:
Assay in all cases: NCI-60 one-dose screen, 48 h (100 = growth as untreated, 0 = no growth, -100 = all killed)
Details in all cases: 10 µM unless noted
HCT-15 colon = test system: HCT-15 colon
HT29 colon = test system: HT29 colon
SNB-75 CNS = test system: SNB-75 CNS
SNB-19 CNS = test system: SNB-19 CNS
U251 CNS = test system: U251 CNS
PC-3 prostate = test system: PC-3 prostate
SK-MEL-5 melanoma = test system: SK-MEL-5 melanoma
UACC-62 melanoma = test system: UACC-62 melanoma
LOX IMVI melanoma = test system: LOX IMVI melanoma
SK-MEL-28 melanoma = test system: SK-MEL-28 melanoma
SK-MEL-2 melanoma = test system: SK-MEL-2 melanoma
EKVX NSCLC = test system: EKVX NSCLC
SN12C renal = test system: SN12C renal
TK-10 renal = test system: TK-10 renal
ACHN renal = test system: ACHN renal
CAKI-1 renal = test system: CAKI-1 renal
CCRF-CEM leukemia = test system: CCRF-CEM leukemia
MOLT-4 leukemia = test system: MOLT-4 leukemia
UO-31 renal = test system: UO-31 renal
A498 renal = test system: A498 renal

| SMILES | growth (HCT-15 colon) | growth (HT29 colon) | growth (SNB-75 CNS) | growth (SNB-19 CNS) | growth (U251 CNS) | growth (PC-3 prostate) | growth (SK-MEL-5 melanoma) | growth (UACC-62 melanoma) | growth (LOX IMVI melanoma) | growth (SK-MEL-28 melanoma) | growth (SK-MEL-2 melanoma) | growth (EKVX NSCLC) | growth (SN12C renal) | growth (TK-10 renal) | growth (ACHN renal) | growth (CAKI-1 renal) | growth (CCRF-CEM leukemia) | growth (MOLT-4 leukemia) | growth (UO-31 renal) | growth (A498 renal) |
| --- | --- | --- | --- | --- | --- | --- | --- | --- | --- | --- | --- | --- | --- | --- | --- | --- | --- | --- | --- | --- |
| C=CCN1C(=O)c2ccccc2C1=O | 109% | 122% | 95.9% | 98.1% | 101% | 96.6% | 101% | 90.8% | 94.7% | 108% | 101% | 104% | 87.4% | 98.3% | 102% | 93.2% | 93.3% | 102% | – | – |
| CCCC(=O)OCC(COC(=O)CCC)OC(=O)CCC | 106% | 102% | 93.5% | 97.6% | 88.3% | 85.4% | 98.5% | 89.9% | 101% | – | 99.2% | 93.7% | 96.9% | 99.4% | 108% | 94.8% | 95.4% | 102% | 87.3% | 104% |
| Nc1ccccc1SC(CC(=O)c1ccccc1)c1cccc([N+](=O)[O-])c1 (stereo not given) | 66.3% and 49.4% | 11.5% and 30.2% | 74.9% and 78.1% | 89.8% | 57.5% and 61.1% | 75% and 71.6% | 96.3% | 85.5% and 94% | 33.5% and 10.9% | – | 113% and 81.9% | 96.5% | 87.7% and 88.8% | 131% and 113% | 90.1% and 90.7% | 70.9% and 95.2% | 53.3% and 34.9% | 87.6% and 55% | – | 91.5% and 104% |
| COc1cc(Cl)ccc1C | 14.3% | 27.1% | 110% | 79% | 78% | 74.1% | 96.3% | 66.4% | 77.1% | – | 30.3% | 109% | 72.7% | 90.5% | -8.72% (active) | 54.7% | 91.9% | 81.7% | 67.1% | 110% |
| CCOC(=O)c1ccc(N2C(=O)C(Cl)(c3ccccc3)C2c2ccco2)cc1 (stereo not given) | 67% | 78.9% | 82.3% | 76.4% | 79.1% | 85.9% | 70.4% | 72.1% | 77% | – | 98.7% | 61.2% | 95% | 106% | – | 71.7% | 62.3% | 59.9% | 70.8% | – |
| Cc1ccc(NC(=S)N/C=C(\c2ccccc2)S(=O)Cc2ccccc2)c(C)c1 (stereo not given) | 103% | 108% | 87.2% | 100% | 87.9% | 86% | 98.7% | 92.2% | 102% | 112% | 103% | 86.7% | 98.9% | 109% | 103% | 87.5% | 97.3% | 94.3% | – | 103% |
| CN(C)C(=N)N=C(N)N | 83.1% and 121% | 98.6% and 113% | 101% and 114% | 106% and 108% | 81.1% and 118% | 104% | 103% and 131% | 99.7% and 120% | 87% and 110% | – | 106% and 25.1% | 113% | 95.3% and 127% | – | 92.8% and 115% | 115% | 79.9% | 95.6% and 131% | 91.5% and 106% | 128% and 106% |
| CCOc1ccc(/C=C\C(=O)O)cc1 | – | 105% | 104% | 106% | 103% | 102% | 108% | 109% | 105% | 107% | 114% | 115% | 101% | 109% | 109% | 113% | 96% | 92% | 98.7% | 101% |
| Cc1c(Cl)c(C)c(Cc2c(C)c(Cl)c(C)c(Cl)c2O)c(O)c1Cl | 5.02% (active) | 34% | 25% | 10.6% | 8.95% (active) | 8.74% (active) | -69.7% (active) | 18.2% | 4.09% (active) | – | 1.72% (active) | 3.88% (active) | 8.8% (active) | 25.1% | 3.3% (active) | 4.14% (active) | 26.5% | 16.5% | – | -21.6% (active) |
| CC(C)(C)OC(=O)NCCc1ccc(N)cc1 | 111% | 95.6% | – | 104% | 103% | 89.5% | 99.2% | 100% | 106% | 112% | 86.1% | 101% | 91.8% | 92.7% | – | 98.2% | 85.5% | 92.8% | – | 92.5% |
| CCNC1=CC(=O)c2ncccc2C1=O | 10.8% | 8.49% (active) | – | 19.6% | 30.7% | 44.7% | -98.3% (active) | -95.3% (active) | -35.3% (active) | -37% (active) | 26.9% | 72.6% | -32.2% (active) | 83.6% | 59% | – | 76.7% | 52.6% | 48.4% | 80.8% |
| OCCCc1ccccc1 | 100% | 94.9% | – | 99.3% | 95.6% | 100% | 103% | 96.2% | 107% | 108% | 106% | 110% | 96.5% | 108% | 106% | 104% | 108% | 111% | – | 110% |
| CC(=O)c1cccc(OC(=O)c2ccccc2)c1 | 127% | 104% | – | 97.2% | 103% | 90.9% | 108% | 91.1% | 87.4% | 92.1% | 88.9% | 110% | 91.2% | 106% | 109% | 91.1% | 97.8% | 84.7% | 103% | 107% |
| Cc1cnc(N)s1 | 105% | 100% | – | 91.4% | 95.5% | 88.9% | 97.5% | 90.7% | 98.6% | 99.1% | 102% | 94.2% | 97.2% | 114% | – | 96.9% | 99.4% | 103% | 81.6% | 103% |
